KCNK9 inh-1 – blocks the human KCNK9 two-pore domain potassium channel. Q9NPC2. HEK293 KCNK9, FluxOR thallium flux fluorescence; hits give low values. B-score at 10 µM. 310,000 compounds, 1.2% hits. AID 488922;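 active = ratio B-score over 3 SD below the library mean, with starting fluorescence within 5 SD of its mean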;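 note: negative B-score means less thallium flux so channel inhibition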
TMEM16A inh – mouse TMEM16A channel inhibition, primary screen; Q8BHY3; HEK293 TMEM16A/YFP iodide influx fluorescence, ionomycin; normalized B-score (activity score, 25-100; higher = stronger inhibition) at 10 µM; 310,000 compounds, 1.2% hits;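 active = ratio plate-corrected score three or more library SD toward inhibition, starting fluorescence score within five deviations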;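 note: score derived from kinetic fluorescence span divided by baseline fluorescence per well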
ANO1 activ – activators or potentiators of mouse TMEM16A chloride channel; Q8BHY3; HEK293 TMEM16A/YFP-H148Q/I152L, iodide quench fluorescence; hits give low values; B-score at 10 µM; 340,000 compounds, 0.3% hits;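 active = fluorescence-ratio B-score plate-corrected deviation score at least 3 library SD below zero, with starting fluorescence score within 5 deviations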;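 note: channel opened by trigger with iodide after compound preincubation; score built on the fluorescence ratio of max minus min over baseline; more negative score means more quench and so TMEM16A activation or potentiation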
KCNK3 inh – human KCNK3 channel inhibition, primary screen; O14649; 340,000 compounds, 0.84% hits; B-score at 10 µM; CHO-KCNK3 thallium flux, FluxOR fluorescence; hits give low values; AID 602410;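 active = B-score under library mean minus 4 SD, starting fluorescence ratio at most library mean plus 5 SD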;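 note: more negative B-score means stronger inhibition of thallium flux through KCNK3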
Kir21 block – inhibitors of mouse Kir2.1 inward-rectifier potassium channel | HEK293-Kir2.1, FluxOR thallium flux fluorescence; hits give low values | B-score at 10 µM | 310,000 compounds, 0.85% hits;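 active = fluorescence ratio B-score at or below minus 3 SD of library scores, with starting-brightness B-score within 2 SD, cut at about -4.2 in these data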;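 note: channel flux triggered by added potassium and thallium sulfate stimulus; B-score of peak minus minimum fluorescence over baseline after thallium stimulus; more negative B-score means stronger Kir2.1 block with less thallium influx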
Target sequence (P35561 whole entry, looked up): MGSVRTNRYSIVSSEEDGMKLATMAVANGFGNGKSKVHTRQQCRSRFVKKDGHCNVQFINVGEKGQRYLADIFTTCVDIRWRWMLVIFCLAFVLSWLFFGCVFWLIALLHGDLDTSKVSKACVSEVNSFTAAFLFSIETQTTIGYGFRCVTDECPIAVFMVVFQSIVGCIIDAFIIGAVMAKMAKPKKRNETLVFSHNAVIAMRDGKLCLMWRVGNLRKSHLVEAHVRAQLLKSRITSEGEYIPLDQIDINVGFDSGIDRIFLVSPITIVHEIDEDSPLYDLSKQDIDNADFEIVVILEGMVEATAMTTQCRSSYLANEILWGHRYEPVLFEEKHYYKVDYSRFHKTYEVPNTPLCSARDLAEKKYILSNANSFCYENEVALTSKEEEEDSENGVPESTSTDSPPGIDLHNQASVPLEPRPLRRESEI
hERG ctr – blocks human hERG, in counter-screen for Kir2.1 inhibitors | shares compounds with Kir21 block | hERG-expressing cells, thallium flux | inhibition, % at 10 µM | 320 compounds, 20% hits | AID 2236;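 note: host cells are CHO cells stably expressing hERG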
KCNK9 inh-2 – human KCNK9 off-target activity of Kir2.1 blockers | shares compounds with Kir21 block | KCNK9-expressing cells, ion flux inhibition | inhibition, % at 10 µM | 320 compounds, 5% hits
Kir2-1 patch inh – inhibitors of mouse Kir2.1 potassium channel | shares compounds with Kir21 block | Kir2.1 cells, automated patch-clamp current inhibition | inhibition, % at 25 µM | 320 compounds, 71% hits | AID 463252
The depositor's hits bear a star; i = inactive; / = no result shown. In the library only some 3.5% were active in any assay of this set; here they are far more common. Unless noted, the rule behind the calls is not given here.

SMILES	KCNK9 inh-1	TMEM16A inh	ANO1 activ	KCNK3 inh	Kir21 block	hERG ctr	KCNK9 inh-2	Kir2-1 patch inh
CN(C(=S)NC(=O)C1CC1)c1ccc(O)cc1	/	/	i	i	/	/	/	/
NS(=O)(=O)c1ccc(CCNCc2ccccc2OCc2ccc(Cl)cc2)cc1	i	i	i	i	-8.2*	65%*	i	31%*
Cc1ccc(OCC(O)CNCc2ccc(F)cc2)cc1 (configuration not stated)	i	i	i	i	-8.8*	i	i	77%*
COc1ccc(C)cc1NC(=O)Nc1cccc(C)c1	i	i	i	i	-0.62	/	/	/
NS(=O)(=O)c1ccc(CCNCc2cc(Br)ccc2OCc2ccccc2F)cc1	i	i	i	i	-6.3*	i	46%*	12%*
Cc1ccc(C(CCNC(C)c2cccs2)c2ccco2)cc1 (configuration not stated)	i	i	i	i	-8.4*	62%*	i	i
COc1cc(CNCCc2ccc(F)cc2)ccc1OCc1ccc(Cl)nc1	i	i	i	i	-8.2*	59%*	i	56%*
O=C(COC(=O)c1cccc(C(=O)OCC(=O)NC2CC2)n1)NC1CC1	i	i	i	i	-0.9	/	/	/
Cc1ccc(NS(=O)(=O)c2ccc(C)c(C(=O)N3CCN(C)CC3)c2)cc1	i	i	i	i	1.1	/	/	/
O=C(NCCN1CCN(Cc2ccccc2)CC1)c1ccc(CS(=O)(=O)c2ccc(Br)cc2)o1	i	i	i	i	-3.7	/	/	/
N#Cc1ccc(OCC(=O)OCC(=O)Nc2sccc2C(N)=O)cc1	/	/	i	i	/	/	/	/
CCC(Oc1ccccc1)C(=O)Nc1nnc(C)s1 (configuration not stated)	i	i	i	i	1.5	/	/	/
CCOC(=O)c1c(NC(=O)CSc2nnc(C)c(=O)[nH]2)sc2c1CCCC2	i	i	i	i	0.14	/	/	/
CCCN1CCC(NC23CC4CC(CC(C4)C2)C3)CC1	i	i	/	/	-9.8*	i	i	41%*
CCOc1ccc(CN(C)CC(=O)Nc2ccc([N+](=O)[O-])cc2Cl)cc1	i	i	i	i	-1.3	/	/	/
CC(=O)N1CC(C)Sc2ccc(S(=O)(=O)NCc3ccccc3Cl)cc21 (configuration not stated)	i	i	i	i	-6.1*	i	i	i
NC(=O)c1ccc[n+]([C@H]2O[C@@H](COP(=O)([O-])OP(=O)(O)OC[C@H]3O[C@@H](n4cnc5c(N)ncnc54)[C@H](O)[C@@H]3O)[C@H](O)[C@@H]2O)c1	/	i	i	i	/	/	/	/
c1ccc2nc(N3CCCC3)c(N3CCCCC3)nc2c1	/	/	i	-10*	/	/	/	/
O=C(NCc1ccccc1OC(F)(F)F)C1CCC(=O)N(CCc2ccccn2)C1 (configuration not stated)	i	i	i	i	-0.13	/	/	/
CC(C)Cn1c(N)c(C(=O)COC(=O)CCNS(=O)(=O)c2ccccc2)c(=O)n(C)c1=O	i	25*	i	i	0.01	/	/	/
C=CCc1cc(Cl)ccc1OCCOCCNC(C)CC (configuration not stated)	i	i	i	i	-7*	i	i	42%*
Cc1ccc(N(CC(=O)NCc2ccccc2)C(=O)c2csnn2)c(C)c1	i	i	i	i	-0.71	/	/	/
CCC(C(=O)N1CCN(C(=O)c2ccco2)CC1)n1sc2ccccc2c1=O (configuration not stated)	i	i	i	i	0.13	/	/	/
c1ccc(NCc2nc3ccccc3n2CCOc2ccccc2)cc1	i	i	i	i	-2.8	/	/	/
Cc1ccc(CSc2nnc(CCNC(=O)OC(C)(C)C)o2)cc1	i	i	i	i	-11*	i	i	60%*
CCc1nc(C)cn1S(=O)(=O)c1cc(Cl)c(OC)cc1Cl	i	i	i	i	-10*	i	i	51%*
CCN(CC)C(=O)Cn1cc(C(=O)C(=O)Nc2ccc3c(c2)OCCO3)c2ccccc21	i	i	i	i	-0.06	/	/	/
Cc1cccc(OCC(=O)Nc2ccccc2N2CCN(C(=O)C(C)C)CC2)c1C	i	i	i	i	-0.87	/	/	/
CC(CCc1ccc(O)cc1)NC1c2ccccc2-c2ccccc21 (configuration not stated)	i	i	i	i	-14*	60%*	i	i

Screening data as filed in PubChem BioAssay.
